Assay [1] is described as follows: viability loss with induced miR-34 in A549 – imaging, A549 dox-inducible miR-34, nuclei and caspase counts, primary screen (AID 1347080). The following applies: A549 miR-34 inducible, Hoechst nuclei count, 48 h.
Assay [2] in a line: compounds altering circadian rhythm period length – cell-based, LOPAC library, luminescence reporter (AID 2774; call rule not given here;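 also: values are relative to mean of DMSO wells on each plate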). The following applies: circadian reporter cells, at 7 µM, actives lie on both sides.
The test system of assay [3] is Hepatitis C virus NS3 helicase. The experiment in a line: blockers of NS3h binding to ssDNA – biochemical, fluorescence polarization, LOPAC1280 library, primary screen (AID 687035; in the data active = inhibition above about 37%). The following applies: Purified HCV NS3 helicase, Cy5-dT15 ssDNA binding fluorescence polarization; stronger effect = higher value; concentration not given here. A general note: Polarisation of emitted light reports the rotation of a fluorescent probe.

Assay [4] is described as follows: compounds altering Cy5-DNA-NS3h complex signal – biochemical, LOPAC1280, artefact control for HCV NS3 helicase inhibitor project (AID 687037; call rule not given here). The following applies: Cy5-DNA-NS3h complex fluorescence interference counterscreen.
Assay [5] in a line: chitosan synthesis blockers in C. neoformans – flow cytometry, Cibacron Brilliant Red staining (AID 1347148; call rule not given here;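 also: compound exposure lasted three days at 37 degrees C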). The following applies: Cryptococcus neoformans chitosan, stronger effect = lower value; at 10 µM unless noted. For orientation: A flow cytometer gives signals particle by particle.
Assay [6] is described as follows: blockers of cellular phospholipid synthesis – cell-based, LOPAC library, screen 4, primary screen (AID 1347384; call rule not given here). The settings on record: animal cells, phospholipid biosynthesis inhibition screen; at 10 µM.
A short description of assay [7]: galactose survival enhancers in mitochondrial complex I cybrids – cell-based, galactose medium, ATP luminescence, primary screen (AID 1645843;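 active = z-score of at least 1.8 in each of two replicates, scored against plate mean and spread of sample wells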;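 also: positive z means more ATP and so rescue of galactose-driven cybrid death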). The following applies: complex I mutant cybrid cells, 72 h, stronger effect = higher value.
A short description of assay [8]: P. berghei load reduction in hepatocytes – cell-based, HepG2, luciferase luminescence, HepG2 viability, primary screen (AID 624349; in the data active = parasite load remaining mostly below about 12%, no sharp cut-off; inactive = mostly above about 10%;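 also: 100% = mean of DMSO negative control wells on the same plate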). The following applies: P. berghei liver stage in HepG2, luciferase luminescence, concentration not given here; parasite load remaining: stronger effect = lower value; viability: measured here: HepG2 viability without parasites.
Assay [9] is described as follows: MELAS cybrid and Rieske KO viability enhancers – cell-based, MELAS cybrids, Rieske KO mouse fibroblasts, CellTiter-Glo, primary screen (AID 1508586;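 active = mean z-score across replicates of 1.96 or higher in either the MELAS or the Rieske mutant cell line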;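 also: z relative to plate mean and SD of compound and empty wells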). The settings on record: low glucose. In general terms: In ATP-based viability assays light output follows the ATP content of the culture.
A short description of assay [10]: compounds altering viability of human ES cells (AID 493140; call rule not given here;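 also: cells exposed to compounds for four days before counting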). The following applies: human embryonic stem cell survival screen; stronger effect = higher value.
[11] abbreviates: stronger effect = lower value, cell number ratio, induced over uninduced.
Setting [12] is: measured here: relative caspase fold change +Dox/-Dox.
[13] abbreviates: measured here: total cells with miR-34 induction, stronger effect = lower value.
Where [14] appears, read: measured here: total cells without miR-34 induction.
[15] abbreviates: MELAS cybrid survival, CellTiter-Glo 48 h, stronger effect = higher value.
Setting [16] is: Rieske KO mouse fibroblast survival, CellTiter-Glo 72 h.

Where “and” joins values, the source holds several entries; their conditions need not be identical. Equal values may be shown once. Calls of active or inactive are those of the source.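 The calls were made as follows, unless noted: active = compounds whose cell count with miR-34 switched on is under 0.7 times the count with it off; inactive = the rest.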 Where a SMILES comes first, the peptide text is derived from it. The star is where a group is joined. Cbz = O=C(OCc1ccccc1)*

As usually defined, the inhibition is the drop in the measured response relative to a control, in per cent. One may read the viability as a read-out of living cells in per cent, often relative to untreated cells.

Take `CC(C(=O)Nc1cccc(N=Cc2c(O)ccc3ccccc23)c1)c1ccccc1` (stereo unspecified): the fold change in assay [1] (setting [11]) is 0.971 (inactive); in assay [1] (setting [12]), 1.6. Besides, the cell count in [1] (setting [13]) was found to be 5970; in assay [1] (setting [14]), 6150.
Take `CC(C)[C@H](NC(=O)OCc1ccccc1)C(=O)N[C@H](C=O)Cc1ccccc1` (Cbz-Val-Phe-aldehyde): the period change in [2] was -0.095 h (inactive). Further, in assay [3], the inhibition was 1% (inactive). Besides, in assay [4], the fluorescence ratio (interference) is 1.1 (inactive). The fold change in assay [1] (setting [11]) is 1.08 (inactive) and 0.959 (inactive); in [1] (setting [12]), 1.1 and 1.17. Further, the cell count is 9200 and 4810 in assay [1] (setting [13]); 8520 and 5010 in [1] (setting [14]). The fold fluorescence in assay [5] was 5.31 [at 130.7 µM] (inactive). For the same compound, the call in assay [6] was inactive. The z-score in [7] was 0.52 (inactive).
Turning to `O=C(O)CCC/C=C\C[C@@H]1[C@@H](CC[C@@H](O)CCc2ccccc2)[C@H](O)C[C@@H]1O`, the fold change in assay [1] (setting [11]) is 0.863 (inactive); in assay [1] (setting [12]) it was 1.41. Besides, the cell count stood at 5880 in [1] (setting [13]) and 6810 in [1] (setting [14]).
With `NC(=Nc1ccccc1)NC(=O)c1nc(Cl)c(N)nc1N`, in assay [2], the period change was -0.435 h (inactive). In addition, the parasite load remaining in assay [8] was 58.8% (inactive). Besides, the viability in assay [8] worked out at 98%. Further, the inhibition in [3] is -2% (inactive). The fluorescence ratio (interference) in [4] is 1 (inactive). For the same compound, the fold change in assay [1] (setting [11]) is 1.04 (inactive) and 0.937 (inactive) and 0.841 (inactive); in assay [1] (setting [12]), 1.01 and 1.25 and 1.03. The cell count in [1] (setting [13]) is 5840 and 3000 and 8780; in assay [1] (setting [14]) it was 5620 and 3200 and 10400. Further, the fold fluorescence in [5] is 5.89 [at 163.5 µM] (inactive). Besides, the outcome in assay [6] was inactive. Besides, the z-score was 1.28 (inactive) in [9] (setting [15]); 0.859 in assay [9] (setting [16]); -0.925 (inactive) and 0.595 (inactive) in [7].
With `CCCCCCCCCCCCC/C=C/[C@@H](O)[C@H](CO)N(C)C`, in assay [10], the survival was 80.2 (inactive). Further, the fold change is 1.08 (inactive) and 0.933 (inactive) in [1] (setting [11]); 1.39 and 1.34 in [1] (setting [12]). Also, the cell count in assay [1] (setting [13]) was 5480; in assay [1] (setting [14]), 5090 and 5880. Besides, the fold fluorescence in assay [5] is 6.79 (inactive).
`CCCCC/C=C\C/C=C\C/C=C\CCCCCCC(=O)O`: in assay [10], the survival is 92.4 (inactive). Moreover, the fold change in [1] (setting [11]) is 1.02 (inactive) and 1.05 (inactive); in [1] (setting [12]), 1.28 and 1.4. Moreover, the cell count was 5830 and 6270 in [1] (setting [13]); 5710 and 6000 in assay [1] (setting [14]). In addition, the fold fluorescence in [5] was 4.94 (inactive).
`O=C1NC(O)=NC1(c1ccccc1)c1ccccc1`: the period change in [2] is -0.095 h (inactive). Also, the inhibition in [3] was -2% (inactive). Further, in [4], the fluorescence ratio (interference) was 1.1 (inactive). In addition, the fold change was 0.966 (inactive) and 0.93 (inactive) in assay [1] (setting [11]); 1.46 and 0.866 in assay [1] (setting [12]). The cell count in [1] (setting [13]) was 9800 and 7860; in assay [1] (setting [14]), 10100 and 8450. The fold fluorescence in assay [5] was 4.71 [at 198.2 µM] (inactive). The values for the z-score in assay [9] (setting [15]), in assay [9] (setting [16]) and in assay [7] were -0.314 (inactive), -0.0769 and 0.26 (inactive), respectively.
With `CCCCCCCC(=O)CC[C@@H]1[C@@H](C/C=C\CCCC(=O)O)[C@@H](O)C[C@H]1O`, the fold change in assay [1] (setting [11]) is 0.944 (inactive); in [1] (setting [12]) it was 1.3. Also, the cell count in [1] (setting [13]) turned out to be 5400; in assay [1] (setting [14]), 5720.
Take `O=C1C[C@@H]2[C@@H](/C=C/[C@@H](O)COc3cccc(C(F)(F)F)c3)[C@H](O)C[C@@H]2O1`: the fold change in [1] (setting [11]) was 0.96 (inactive); in assay [1] (setting [12]), 1.35. For the same compound, the cell count in assay [1] (setting [13]) was 5650; in assay [1] (setting [14]), 5880.
In the same order, the values of `CCCCCCCCCCCCCCCCCC(=O)OCC` are 0.95 (inactive), 2.18, 5760 and 6060.
On to `O=P(O)(O)O[C@@H]1[C@H](O)[C@H](O)[C@@H](OP(=O)(O)O)[C@H](OP(=O)(O)O)[C@H]1O`, for which the fold change in assay [1] (setting [11]) was 0.931 (inactive); in [1] (setting [12]) it was 0.377. Further, the cell count in [1] (setting [13]) amounted to 5940; in [1] (setting [14]), 6380.
Consider `CCCCC[C@H](O)/C=C/[C@H]1C(=O)C[C@H](O)[C@@H]1C/C=C\CCCC(=O)O`, for which the survival in assay [10] was 96.1 (inactive). Besides, the fold change in assay [1] (setting [11]) is 0.966 (inactive) and 0.979 (inactive); in assay [1] (setting [12]), 1.13 and 1.66. Also, the cell count was 6220 and 5740 in assay [1] (setting [13]); 6440 and 5870 in assay [1] (setting [14]). Besides, in assay [5], the fold fluorescence is 3.99 (inactive).
Take `NCCNS(=O)(=O)c1cccc2c(Cl)cccc12`: the inhibition in assay [3] was -2% (inactive). In [4], the fluorescence ratio (interference) is 1 (inactive). The fold change was 1.01 (inactive) and 0.93 (inactive) in [1] (setting [11]); 0.86 and 1.13 in [1] (setting [12]). Moreover, the cell count was 9070 and 4030 in assay [1] (setting [13]); 9000 and 4330 in assay [1] (setting [14]). Moreover, in assay [5], the fold fluorescence is 10.8 [at 175.6 µM] (inactive). The call in assay [6] was inactive. In addition, the z-score in assay [7] is -0.845 (inactive).
As to `COc1ccc2c(c1)c(CC(=O)SC[C@H](NC(C)=O)C(=O)OCCCCO[N+](=O)[O-])c(C)n2C(=O)c1ccc(Cl)cc1`, the values for the fold change in [1] (setting [11]) and in assay [1] (setting [12]) were 1.08 (inactive) and 0.702, respectively. Further, the results for the cell count in assay [1] (setting [13]) and in [1] (setting [14]) were 6270 and 5810, respectively.
For `CCCCC/C=C\C/C=C\CCCCCCCC(=O)O`, in assay [10], the survival was 55.7 (inactive). Further, the fold change was 0.973 (inactive) and 1.02 (inactive) in assay [1] (setting [11]); 1.17 and 0.947 in [1] (setting [12]). Moreover, the cell count was 6220 and 5980 in assay [1] (setting [13]); 6400 and 5840 in [1] (setting [14]). Moreover, in [5], the fold fluorescence is 4.86 (inactive).
Regarding `CCCCCCCC/C=C\C/C=C\C/C=C\CCCC(=O)NCCO`, in assay [10], the survival was 87.2 (inactive). The fold change is 0.911 (inactive) and 1.07 (inactive) in assay [1] (setting [11]); 0.981 and 0.763 in [1] (setting [12]). The cell count in assay [1] (setting [13]) was 6100 and 5740; in assay [1] (setting [14]), 6690 and 5350. In addition, the fold fluorescence in [5] was 4.64 (inactive).
In the case of `CC(=O)N[C@@H](CSC/C=C(\C)CC/C=C(\C)CC/C=C(\C)CCC=C(C)C)C(=O)O`, the survival in [10] is 106 (inactive). Further, the fold change in assay [1] (setting [11]) was 0.941 (inactive) and 0.949 (inactive); in [1] (setting [12]), 1.39 and 0.928. In addition, the cell count in [1] (setting [13]) is 6090 and 5570; in assay [1] (setting [14]), 6470 and 5860. Further, the fold fluorescence in assay [5] was 5.22 (inactive).
`CC/C=C\C/C=C\C/C=C\C/C=C\C/C=C\C/C=C\CCC(=O)O`: in assay [10], the survival is 81.3 (inactive). Further, the fold change was 0.965 (inactive) and 0.982 (inactive) in [1] (setting [11]); 0.949 and 0.678 in [1] (setting [12]). The cell count in [1] (setting [13]) was 5660 and 5960; in assay [1] (setting [14]), 5860 and 6070. The fold fluorescence in assay [5] is 4.24 (inactive).
For the compound `CC(C)=CCC/C(C)=C/CC/C(C)=C/CSCC(=O)O`, the survival in assay [10] is 89.7 (inactive). Besides, the fold change is 0.964 (inactive) and 0.982 (inactive) in assay [1] (setting [11]); 1.23 and 1.52 in [1] (setting [12]). Further, the cell count in assay [1] (setting [13]) is 5900; in assay [1] (setting [14]), 6120 and 6010. Further, the fold fluorescence in assay [5] was 2.64 (inactive).
On to `CCCCCCCCCCCCC/C=C/[C@@H](O)[C@H](CO)NCCCCCCCC`, for which the survival in [10] was 61.3 (inactive). The fold change in [1] (setting [11]) was 0.925 (inactive) and 1 (inactive); in assay [1] (setting [12]) it was 1.2 and 0.737. Besides, the cell count in assay [1] (setting [13]) was 5120 and 5820; in assay [1] (setting [14]), 5540 and 5810. The fold fluorescence in assay [5] is 10.3 (inactive).
